# The sample as a whole holds a higher share of hits than the screen did.
# MARV entry inh: Marburg virus entry inhibition. 300,000 tested, 1.8% active. Potency, µM (titrated, usually from 37.8 µM), for the others: top-dose activity change, negative = inhibition, usual class: inhibitors. AID 540276. Marburg virus pseudotyped entry inhibition, cell reporter; calls by dose curve; tested in HEK293 cells; further: potency means the concentration at half of the fitted maximal effect; on the % scale 0 is the no-effect control and ±100 the full control effect
# VACV mCherry inh: vaccinia inhibition (mCherry reporter); Vaccinia virus mCherry reporter infection, fluorescence; Potency, µM (top dose mostly 36.5 µM), for inactives: at the top dose activity change, negative = inhibition, usual class: inhibitors; 310,000 tested, 0.63% active; calls by dose curve; tested in A549 cells; further: potency means the concentration at half of the fitted maximal effect; on the % scale 0 is the no-effect control and ±100 the full control effect; nearly all actives have a fitted effect of over 35% in size
# Lassa entry inh: blocks Lassa virus binding to or entry into cells; Lassa virus pseudotype entry inhibition, cell reporter; Potency, µM (highest dose often 37.9 µM), for inactives: at the highest dose activity change, negative = inhibition, hits mostly inhibitors; 300,000 tested, 1.2% active; calls by dose curve; tested in HEK293 cells; further: potency means the concentration at half of the fitted maximal effect; on the % scale 0 is the no-effect control and ±100 the full control effect; nearly all actives have a fitted effect of over 50% in size
# Vaccinia Venus: inhibitors of vaccinia virus (Venus reporter); Vaccinia virus Venus reporter expression, fluorescence; Potency, µM (titrated, usually from 36.5 µM), inactives show top-dose activity change, negative = inhibition, most hits filed as inhibitors; 330,000 tested, 0.46% active; calls by dose curve; tested in A549 cells; further: potency means the concentration at half of the fitted maximal effect; on the % scale 0 is the no-effect control and ±100 the full control effect; nearly all actives have a fitted effect of over 30% in size
# Shiga inhibitor: inhibitors of Shiga toxin in Vero cells | Vero cells, Shiga toxin protein synthesis inhibition reporter | inhibition, % at 38.7 µM | 290,000 tested, 9.2% active | AID 2315; in the data active means inhibition mostly above about 28%, no sharp cut-off; inactive means mostly below about 43%; further: 0% is about no effect
# CHX counter: counter-screen for Shiga toxin inhibitors: cycloheximide protein synthesis inhibition; cell reporter, cycloheximide protein synthesis inhibition counterscreen; max response, %; 300,000 tested, 12% active; in the data active means max response mostly above about 13%, no sharp cut-off; inactive means mostly below about 14%; further: read at 38.3 µM for the half of the compounds with a filed dose; 0% is about no effect
# Numbers without * were called inactive; i = inactive; ? = inconclusive; . = not tested or not shown; + = active, no number; [ ] = remark or other dose.
SMILES,MARV entry inh,VACV mCherry inh,Lassa entry inh,Vaccinia Venus,Shiga inhibitor,CHX counter
CCCCNC(=O)C1CC(c2cccc([N+](=O)[O-])c2)=NO1 (stereo not drawn),.,?,.,-7.2%,83.1*,25.3*
Cc1cc(=O)[nH]c2nnc(SCc3ccc(C(F)(F)F)cc3)n12,.,i,?,-11.8%,.,.
CCOC(=O)Cc1csc(NC(=O)Cc2ccccc2[N+](=O)[O-])n1,29.4%[46.1 µM],i,23.8%[46.1 µM],-3.7%,84.9,17.7*
COc1ccccc1NC(=O)CN1CCN(CC(=O)Nc2ccc(F)cc2)CC1,-19.0%,.,2.3%,?,-4.9,-2.6
Cc1ccc(OCCSc2ncnc3nc[nH]c23)cc1,?,-22.6%[1.46 µM],?,-14.4%,75.9,60.8*
O=C(c1ccccc1)c1cc2ccccc2o1,?,.,-0.1%,-10.8%,79.8*,37.8*
CCc1ccc2nc(N(CCCN(C)C)C(=O)c3ccc(S(=O)(=O)N4CCCc5ccccc54)cc3)sc2c1,?,?,12.6µM*,?,-6.3,-1.1
COc1ccc2oc(-c3ccc(C)c(NC(=O)CSc4ccc(Cl)cc4)c3)nc2c1,-27.4%[46.1 µM],-2.4%,-18.9%[46.1 µM],-0.1%,64.9*,24.8*
CCOC(=O)CN1C(=O)S/C(=C/c2ccco2)C1=O,3.6%,-20.0%,?,-13.4%,20.0,15.1*
c1ccc(CSc2ccc(-c3ccc4c(c3)OCO4)nn2)cc1,?,-3.3%,?,-21.8%,37.6,27.4*
O=C(Nc1ccc2oc(-c3ccncc3)nc2c1)c1cccs1,?,-5.6%,-5.0%,-3.5%,24.2,12.2
CCOC(=O)c1sc(NC(=O)c2ccc(C)o2)nc1C,-3.3%,i,?,-10.5%,43.2*,28.2*
Cn1c(=NCC(O)COc2ccccc2)sc2ccccc21 (stereo not drawn),?,.,?,-15.6%,22.6,17.7
Cc1ccc(-c2n[nH]c3c2C(c2ccc(C(C)(C)C)cc2)NC3=O)cc1 (stereo not drawn),-1.1%[46.1 µM],-3.0%,5.1%[46.1 µM],-9.4%,.,.
CCOc1ccc2nc(SCc3ccc(C(=O)OC)o3)[nH]c2c1,-2.9%,.,-1.7%,.,43.9*,27.9*
O=C1C=C(c2cccc3c2sc2ccccc23)C[C@@H](c2ccc(F)cc2)C1,.,?,.,-17.6%,.,.
O=C(Nc1ccc(F)c(Cl)c1)N1CC=C(c2c[nH]c3ccccc23)CC1,.,-8.4%,-22.5%[46.1 µM],-4.0%,.,.
Cc1ccc(-c2nc(-c3cc4c([nH]c3=O)CC(C)(C)CC4=O)sc2C)cc1,?,0.0%,1.9%[46.1 µM],1.7%,.,.
CCOc1ccc(S(=O)(=O)NCCC(=O)NCC(c2ccccc2OC)N2CCCC2)cc1 (stereo not drawn),4.4%,-19.6%,10.1%,-21.4%,-1.7,-2.5
Cc1ccc(C(=O)N/N=C/c2ccc(N3CCOCC3)cc2)c(C)c1,-7.1%[46.1 µM],i,-21.7%,-0.3%,-2.1,1.7
COc1ccc(Nc2c3c(nc4ccccc24)CCC3)c(OC)c1,?,?,?,?,-5.8,-2.8
Cc1cc(C)cc(N(C(=O)CNS(=O)(=O)c2ccccc2)C(C(=O)NCc2ccccc2)c2ccc(C)o2)c1 (stereo not drawn),?,-0.1%,11.6µM*,-12.4%,5.9,4.7
CCOC(=O)c1ccc(NC(=O)CSc2nccn2C)cc1,-6.3%,-10.8%,?,-1.2%,60.8,38.9*
CCOC(=O)c1cc2c(=O)n3ccccc3nc2n(CC2CCCO2)c1=NC(=O)c1cccc(C(F)(F)F)c1 (stereo not drawn),18.8%[46.1 µM],-13.3%,-7.5%[46.1 µM],-17.3%,.,.
C/C(=N\NC(=O)C12CCC(C)(C(=O)O1)C2(C)C)c1ccccc1O (stereo not drawn),.,?,.,-23.7%,24.5,0.3
SMILES,MARV entry inh,VACV mCherry inh,Lassa entry inh,Vaccinia Venus,Shiga inhibitor,CHX counter
COc1cccc(-n2nc(C(N)=O)c(O)cc2=O)c1,2.5%[46.1 µM],i,10.3%[46.1 µM],-8.1%,9.8,-4.0
CC12CCC(C(=O)N/N=C/c3ccc(O)cc3O)(OC1=O)C2(C)C (stereo not drawn),?,14.1µM*,?,-26.7%,0.9,-3.6
CCN(CC)CCN(Cc1cc2ccc(C)cc2[nH]c1=O)C(=O)Nc1ccc(Cl)cc1,?,-16.9%,27.7%[46.1 µM],-14.0%,78.4*,37.5*
O=C(CCCN1C(=O)/C(=C/c2ccccc2Cl)SC1=S)NNC(=O)c1ccccc1Cl,6.31µM*,11.2µM*,?,?,-14.6,-7.2
CCCCCCCNC(=O)C1(CC2CC(c3ccc(Cl)cc3)=NO2)CCN(C(=O)c2cc(OCC)c(OCC)c(OCC)c2)CC1 (stereo not drawn),.,-12.7%,.,-29.3%,-6.2,-2.9
Cc1ccc(C2Nc3ccc4ccccc4c3C3=C2C(=O)CC(C)(C)C3)o1 (stereo not drawn),?,.,?,.,28.9,12.6*
CC(C)CCn1c(SCC(=O)NC2CCS(=O)(=O)C2)nc2cc(Cl)ccc2c1=O (stereo not drawn),-12.9%[46.1 µM],-1.1%,1.3%,-5.9%,.,.
CC(=O)Nc1cccc(O)c1,.,-20.0%,.,?,.,.
Cc1ccc(Nc2cc(C)nc(N3CCOCC3)n2)cc1,5.62µM*,i,23.2%,-25.8%,81.4*,26.4*
N[C@@H](Cc1ccc(Oc2ccc(O)cc2)cc1)C(=O)O,-6.1%,.,.,.,.,.
Cc1[nH]c2ccccc2c1/C=N/Nc1nncn1N,?,?,.,?,112.0*,54.9*
O=C1NC(=O)N(Cc2ccccc2)C(=O)/C1=C/c1cnn(-c2ccccc2)c1,.,.,.,.,51.3*,30.4*
Cc1cccc(C(=O)N2CCCC(N3CCN(c4cccc(Cl)c4)CC3)C2)n1 (stereo not drawn),3.1%,-18.8%,1.5%,-12.5%,15.3,21.0*
O=C1C2=C(C(=O)c3ccccc31)C1O[C@](c3ccsc3)(Cc3c1ccc1ccccc31)O2,.,.,.,.,+,32.5*
Cc1cc(C(=O)N/N=C/c2cccc3ccccc23)c(C)o1,7.94µM*,-1.2%,-0.5%[46.1 µM],0.0%,41.5,29.5*
CCC(C(=O)NC1CCCCCC1)n1nc(C)c2c(C)n(-c3ccccc3)nc2c1=O (stereo not drawn),?,i,18.1%[46.1 µM],-13.9%,31.9,15.8
COc1ccc(-c2nc(CS(=O)CC(=O)NCc3cccnc3)c(C)o2)cc1 (stereo not drawn),.,-12.6%,.,-1.2%,-15.0,-2.9
Cc1ccc(C(=O)/C=C2\NCCNC2=O)cc1,-29.1%,-9.3%,?,-8.2%,10.1*,32.4*
COc1ccc(-c2cc3c(=O)n(CC(=O)Nc4ccc(Br)c(C)c4)ccn3n2)cc1OC,.,-5.6%,?,-7.6%,.,.
O=C(Nc1ccc(Br)c(C(F)(F)F)c1)c1ccccc1,-15.0%,?,?,-28.2%,20.7,45.8*
CCN(CC(=O)Nc1ccccc1C(F)(F)F)C(=O)CCc1c(C)[nH]c(=O)c(C#N)c1C,?,-13.2%,-2.4%[46.1 µM],-17.7%,3.8,-2.3
Cc1c(C(=O)N(C)C2CCOC2)sc2ncnc(NCc3ccc4c(c3)OCO4)c12 (stereo not drawn),.,-12.1%,.,5.3%,.,.
Cc1cccc(CNC(=O)c2cnn(-c3nccc(-c4cccs4)n3)c2C(C)C)n1,.,-23.2%,.,-13.1%,.,.
O=C(NCc1ccccn1)c1cccc([N+](=O)[O-])c1,11.8%,.,?,.,-1.7,-2.1
COc1ccc2nc(NC(=O)c3ccc([N+](=O)[O-])o3)sc2c1,-0.7%,?,?,?,54.7*,34.4*
CCOC(=O)CC(NS(=O)(=O)c1ccc2[nH]cc(C(=O)O)c(=O)c2c1)c1ccc(OCC)c(OC)c1 (stereo not drawn),-8.0%[46.1 µM],-12.1%,-2.7%,-3.5%,-1.7,-1.5
Cc1ccc(N2C(=O)c3cccc4cccc(c34)C2=O)cc1,?,-0.1%,15.1%,-7.1%,7.5,0.7
Cc1ccc(NC(=O)c2nc(S(=O)(=O)Cc3ccccc3C)ncc2Cl)cc1C,?,-2.0%,?,-19.9%,39.0*,37.2*
